Assay outcomes from PubChem.
Shown are actives, neighbours in structure and some others; about 7.9% of the full set was active somewhere.
HCV inhibitor = HCV inhibition | AID 651820 | 340,000 compounds, 3.4% hits | Potency, µM (highest dose often 41.8 µM), for inactives: at the top dose activity change, negative = inhibition, actives largely listed as inhibitors | Huh7.5.1 HCVcc-Cre infection, luciferase reporter, 44 h; active = well fitted inhibition curve with a large enough effect; inconclusive = small, poorly fitted or top-dose-only effect, or another doubt; inactive = no such curve, though single readings can be large or run the other way; also: potency is read from the fitted curve at half-maximal effect
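1,000 cells/well; 4 h culture; + compound; + HCVcc-Cre (~0.5 moi); 44 h; luciferase substrate, RT 15 min; read 15 sec.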
FMDV antiviral = antivirals against foot and mouth disease virus; FMDV antiviral cell-based qHTS; Potency, µM (titrated, usually from 57.9 µM), without a hit: at the highest dose activity change, negative = inhibition, usual class: inhibitors; 410,000 compounds, 1.2% hits; AID 1159524; calls by dose curve; tested in HEK293T cells; also: read-out not given here; potency is read from the fitted curve at half-maximal effect; nearly all actives have a fitted effect of over 45% in size
MARV entry inh = blocks Marburg virus binding to or entry into cells; Marburg virus pseudotyped entry inhibition, cell reporter; Potency, µM (highest dose often 37.8 µM), for the others: at the highest dose activity change, negative = inhibition, most hits filed as inhibitors; 300,000 compounds, 1.8% hits; AID 540276; calls by dose curve; tested in HEK293 cells; also: potency is read from the fitted curve at half-maximal effect
HCMV inh = blocks human cytomegalovirus replication; AID 1259415; 410,000 compounds, 4.5% hits; activity change, negative = inhibition, % at 57.5 µM; HFF cells, HCMV-luciferase reporter, 72 h; hits give low values; in the data active = activity change below about -60%; inconclusive = no clear call, values can overlap the other calls; inactive = above about -39%
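Cell-based, HFFs, 1000 cells/well, 16 h 37C; cpds in DMSO + HCMV-luc, MOI 1 PFU/cell; 72 h 37C; OneGlo luminescence after 5 min RT; norm. to buffer vs Salinomycin 10uM.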
LASV entry inh = inhibitors of Lassa virus binding or cell entry | Lassa virus pseudotype entry inhibition, cell reporter | Potency, µM (top dose mostly 37.9 µM), inactives show at the highest dose activity change, negative = inhibition, usual class: inhibitors | 300,000 compounds, 1.2% hits; calls by dose curve; tested in HEK293 cells; also: potency is read from the fitted curve at half-maximal effect; nearly all actives have a fitted effect of over 50% in size
The depositor's hits bear a star; ? = inconclusive; . = no result given; ! = a repeat was not active; [ ] = another dose, or the depositor's remark. % is scaled to controls: 0 for no effect and ±100 for the full control effect.

SMILES	HCV inhibitor	FMDV antiviral	MARV entry inh	HCMV inh	LASV entry inh
O=C(/C=C/c1cn(CC(O)CN2CCCCCC2)c2ccccc12)c1ccccc1 (configuration not stated)	.	-3.3%	?	-38.5	-25.8%[46.1 µM]
Cc1ccccc1NS(=O)(=O)c1ccc(C(=O)NCC(C)(C)N2CCOCC2)cc1	?	-28.6%	-19.4%	-67.4*	-15.0%[46.1 µM]
COc1ccc(-c2csc(NC(=O)C3CCCCN3S(=O)(=O)c3ccccc3)n2)cc1 (configuration not stated)	?	-63.0%	?	-67.6*	15.8µM*
CC(C)n1c2ccccc2c2cc([N+](=O)[O-])ccc21	8.91µM*	-27.4%	?	?	4.7%
Cc1cc(C)cc(OCC(=O)N/N=C/c2ccc([N+](=O)[O-])o2)c1	11.2µM*	-9.6%	?	?	?
COc1cc2ccccc2cc1C(=O)N1CCN(C(C)=O)CC1	-9.5%	-3.6%	.	18.1	.
CC(=O)c1sc(NC(=O)CCS(=O)(=O)c2ccccc2)nc1C	12.6µM*	0.0%	.	97.4	.
CCOC(=O)C1=C[C@@H](C2CCCCC2)N(S(=O)(=O)c2ccc([N+](=O)[O-])cc2)[C@H]1c1ccccc1	.	?	.	-77.0*	.
Cn1ccc2c(-c3ccc(F)cc3F)cc3c(c21)C1CCC3O1 (configuration not stated)	.	.	.	.	0.7%[46.1 µM]
CSc1nc2ccc(NC(=O)c3ccccn3)cc2s1	-2.7%	-49.4%	?	-33.8	2µM*
O=C1/C(=N\S(=O)(=O)c2cccs2)C([n+]2ccc(CCCc3ccccc3)cc2)=C([O-])c2ccccc21	?	-22.5%	-26.6%	-7.4	-3.9%
Cc1ccc(NC(=O)C2COc3ccccc3O2)cc1 (configuration not stated)	1.3%	61.8%	.	40.3	.
NC(=O)C1=CC2C3C=CC2(O)C(=O)OC3O1 (configuration not stated)	8.91µM*	?	?	-96.8*	7.08µM*
O=c1c2ccccc2nc(-c2ccccc2)n1Cc1ccc(Cl)cc1	-6.2%	-9.2%	-19.3%	-0.9	-8.9%
CSc1nc(N2CCN(c3ccccc3Cl)CC2)c2ccccc2n1	?	?	?	?	2.7%
CS(=O)(=O)c1ccc(-c2cccc3c2OC(CNC(=O)c2cc(C4CC4)[nH]n2)C3)cc1 (configuration not stated)	.	-13.0%	.	.	.
CC(=O)c1c(C)[nH]c(C(=O)OCc2ccc(Br)cc2)c1C	4.47µM*	0.0%	?	-39.8	-22.7%
COc1ccc(NC(=O)Cc2cccc(F)c2)cc1S(=O)(=O)Nc1ccccc1Cl	?	32.4%	?	-34.3	?
CCc1ccccc1Nc1nc(N)nc(COC(=O)CCC(=O)c2ccc(F)cc2)n1	7.5%	6.4%	?	.	10µM*
NC(=O)c1sc2nc3c(c(-c4ccc(Cl)cc4)c2c1N)CCCC3	?	-13.8%	?	-61.2*	-20.6%
COc1cccc(CCN2CCC(CNS(=O)(=O)c3cc(-c4cc(C)no4)ccc3OC)CC2)c1	7.94µM*	?	.	0.0	.
CC(C)(C)C(=O)Cn1c(=O)n(CCCCCC(=O)NCc2ccccc2Cl)c(=O)c2sccc21	.	-20.5%	?	-20.9	-18.9%[46.1 µM]
CCOC(=O)c1cnn(-c2sc(C(=O)OCC)c(C)c2C(=O)OCC)c1N	?	.	2.8%	-68.4*	3.3%
CCn1c2ccccc2c2cc([N+](=O)[O-])ccc21	?	-13.6%	6.7%[46.1 µM]	-19.6	-8.3%
CN(C)C(=S)Oc1ccccc1C1(C)OCCO1	.	-2.8%	.	10.6	.
COc1ccc([C@]23Cc4ccccc4[C@H](O2)C2=C(O3)C(=O)c3ccccc3C2=O)cc1	.	.	10.6%[14.2 µM]	.	.
CC(=O)OC1(C(C)=O)CCC2C3CC(Cl)C4=CC(=O)CCC4(C)C3CCC21C (configuration not stated)	-29.0%	-16.8%	?	44.6	?
CS(=O)(=O)N(CC(=O)Nc1ccc(Br)cc1)c1ccccc1Br	.	10.1%	.	-21.3	-9.2%[46.1 µM]
CC(=O)OCC1O[C@@H](O[C@@H]2C[C@H]3C(C)(C)[C@H](OC(C)=O)CC[C@]3(C)[C@H]3CC[C@]45C[C@]4(CC[C@H]5[C@@H](C)C[C@@H](O)[C@H](O)C(C)(C)O)[C@@]32C)[C@H](O)[C@@H](O)[C@@H]1O (some centres not stated)	-3.7%[8.37 µM]	.	?	.	14.6µM*
Cc1ccccc1Cn1cnc2nc3c(cc2c1=O)CC(C)CC3 (configuration not stated)	.	26.3%	.	23.9	20.0%[46.1 µM]
